The text below walks through data of PubChem BioAssay (NCI).

Values joined by “and” are separate entries in the source; they are usually repeats but may differ in a detail not shown here. Equal values may be shown once. About 79,000 compounds went through this panel and 15% of them were active in at least one assay; those are over-represented in the sample as a whole. More than one record can exist for a structure, and the calls need not agree. Active and inactive are the calls of the source. Cut-off read from the data, not from the text of the source: active = growth inhibition above about 70%; inactive = the rest.

Test [1] in a line: NCI Yeast Anticancer Drug Screen. Data for the rad50 strain (AID 155).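 Note: 0% = growth of vehicle-only cultures of the same strain.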 The settings on record: S. cerevisiae rad50 strain growth inhibition, stronger effect = higher value. The essentials: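 Vehicle-treated cultures provide the reference for the growth inhibition reported for compound-exposed, repair-deficient yeast.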
Test [2] in a line: NCI Yeast Anticancer Drug Screen. Data for the mec2-1 strain (AID 157). The settings on record: S. cerevisiae mec2-1 strain, stronger effect = higher value. An outline of the steps: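 Each compound was tested on mec2-1 yeast, a strain altered in DNA damage repair or cell cycle control. Growth inhibition is reported relative to vehicle.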
Test [3] can be described thus: NCI Yeast Anticancer Drug Screen. Data for the sgs1 mgt1 strain (AID 161).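 Note: 0% = growth of cultures given vehicle only.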 The settings on record: S. cerevisiae sgs1 mgt1 strain, stronger effect = higher value. The essentials: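 Mutant yeast exposed to compound; growth scored against vehicle-only wells.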
A short description of test [4]: NCI Yeast Anticancer Drug Screen. Data for the cln2 rad14 strain (AID 165).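 Note: 0% = growth equal to vehicle treated cultures.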 The settings on record: S. cerevisiae cln2 rad14 strain, stronger effect = higher value. An outline of the steps: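 Test compounds were added to cln2 rad14 yeast cultures; inhibition of growth was then determined by comparison with vehicle treatment.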
Test [5] in a line: NCI Yeast Anticancer Drug Screen. Data for the bub3 strain (AID 167). The settings on record: S. cerevisiae bub3 mutant strain, stronger effect = higher value. An outline of the steps: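 Mutant yeast screening strain plus compound; vehicle-treated cultures serve as the 0% inhibition reference.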
Test [6] can be described thus: NCI Yeast Anticancer Drug Screen. Data for the mlh1 rad18 strain (AID 175). The settings on record: S. cerevisiae mlh1 rad18 strain growth inhibition, stronger effect = higher value. The essentials:
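Inhibition values reflect reduced growth of mutant yeast versus vehicle-treated controls following compound exposure; the mutations affect DNA damage repair.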

The mark [7] stands for this setting: at 5.0 µM (retest, dose inferred, filed as 0.5).
Setting [8] is: at 50.0 µM (retest, dose inferred, filed as 5.0).

Regarding `COc1cc2c(cc1OC)C(Cc1c3ccccc3cc3ccccc13)N(C)CC2` (stereo unspecified), the growth inhibition was 4% (inactive) in test [1] (setting [7]); 41% (inactive) in test [1] (setting [8]); 16.2% (inactive) in test [1] (at 50.0 µM); -18% (inactive) in test [2] (setting [7]); 43% (inactive) in test [2] (setting [8]); 14.8% (inactive) in test [2] (at 50.0 µM). Also, the growth inhibition in test [3] (setting [7]) is 1% (inactive); in test [3] (setting [8]), 50% (inactive); in test [3] (at 50.0 µM), 93.1% (active); in test [4] (setting [7]), 0% (inactive); in test [4] (setting [8]) it was 3% (inactive); in test [4] (at 50.0 µM), 62.5% (inactive). Moreover, the growth inhibition in test [5] (setting [7]) was 0% (inactive); in test [5] (setting [8]) it was 15% (inactive); in test [5] (at 50.0 µM) it was 58.3% (inactive); in test [6] (setting [7]), 3% (inactive); in test [6] (setting [8]) it was 56% (inactive); in test [6] (at 50.0 µM) it was 99.4% (active).
Consider `CCOC(=O)c1c[nH]c2c(ccc3cccnc32)c1=O`, for which the growth inhibition in test [1] (setting [7]) is 10% (inactive) and 5% (inactive); in test [1] (setting [8]), 64% (inactive) and 66% (inactive); in test [1] (at 50.0 µM), 38% (inactive) and 38.8% (inactive); in test [2] (setting [7]), 7% (inactive) and -15% (inactive); in test [2] (setting [8]), 64% (inactive) and 43% (inactive); in test [2] (at 50.0 µM) it was 13.9% (inactive) and 12.2% (inactive). Also, the growth inhibition in test [3] (setting [7]) was 8% (inactive) and -1% (inactive); in test [3] (setting [8]) it was 85% (active) and 56% (inactive); in test [3] (at 50.0 µM), 10.8% (inactive) and 52.7% (inactive); in test [4] (setting [7]), 3% (inactive) and -3% (inactive); in test [4] (setting [8]), 43% (inactive) and 41% (inactive); in test [4] (at 50.0 µM), 26.9% (inactive) and 24.3% (inactive). The growth inhibition is -3% (inactive) and 4% (inactive) in test [5] (setting [7]); 48% (inactive) and 43% (inactive) in test [5] (setting [8]); 18.4% (inactive) and 6.8% (inactive) in test [5] (at 50.0 µM); 2% (inactive) and -1% (inactive) in test [6] (setting [7]); 84% (active) and 79% (active) in test [6] (setting [8]); 37.7% (inactive) and 79.8% (active) in test [6] (at 50.0 µM).
Regarding `COC(=O)C1=COC(C)C2C[n+]3ccc4c([nH]c5ccccc54)c3CC12` (stereo unspecified), the growth inhibition is 23% (inactive) in test [1] (setting [7]); 25% (inactive) in test [1] (setting [8]); -11.6% (inactive) and 6.35% (inactive) in test [1] (at 50.0 µM); 22% (inactive) in test [2] (setting [7]); 25% (inactive) in test [2] (setting [8]); -34% (inactive) and 31.9% (inactive) in test [2] (at 50.0 µM). The growth inhibition was 17% (inactive) in test [3] (setting [7]); 38% (inactive) in test [3] (setting [8]); -11.2% (inactive) and 17.6% (inactive) in test [3] (at 50.0 µM); 21% (inactive) in test [4] (setting [7]); 30% (inactive) in test [4] (setting [8]); -8.3% (inactive) and -15.8% (inactive) in test [4] (at 50.0 µM). Further, the growth inhibition was 22% (inactive) in test [5] (setting [7]); 35% (inactive) in test [5] (setting [8]); -31.1% (inactive) and 38.2% (inactive) in test [5] (at 50.0 µM); 23% (inactive) in test [6] (setting [7]); 39% (inactive) in test [6] (setting [8]); -18.1% (inactive) and 43.3% (inactive) in test [6] (at 50.0 µM).
Turning to `CC(=O)OCC1OC(n2c(=S)n(-c3ccccc3)c(=O)c3ccccc32)C(OC(C)=O)C(OC(C)=O)C1OC(C)=O` (stereo unspecified), the growth inhibition in test [1] (setting [7]) was 27% (inactive); in test [1] (setting [8]), 27% (inactive); in test [1] (at 50.0 µM), 8.65% (inactive) and -2.35% (inactive); in test [2] (setting [7]), 14% (inactive); in test [2] (setting [8]) it was 14% (inactive); in test [2] (at 50.0 µM), -27.1% (inactive) and 5.4% (inactive). The growth inhibition was 11% (inactive) in test [3] (setting [7]); 11% (inactive) in test [3] (setting [8]); 6.3% (inactive) and -28.1% (inactive) in test [3] (at 50.0 µM); 17% (inactive) in test [4] (setting [7]); 17% (inactive) in test [4] (setting [8]); 9.15% (inactive) and -3.95% (inactive) in test [4] (at 50.0 µM). Further, the growth inhibition is 6% (inactive) in test [5] (setting [7]); 6% (inactive) in test [5] (setting [8]); 58.9% (inactive) and -30.1% (inactive) in test [5] (at 50.0 µM); 7% (inactive) in test [6] (setting [7]); 7% (inactive) in test [6] (setting [8]); 12.2% (inactive) and -0.5% (inactive) in test [6] (at 50.0 µM).
Take `O[Si](c1ccccc1)(c1ccccc1)c1ccccc1.O[Si](c1ccccc1)(c1ccccc1)c1ccccc1.O[Si](c1ccccc1)(c1ccccc1)c1ccccc1.[O]=[V]`: the growth inhibition is 58% (inactive) in test [1] (setting [7]); 64% (inactive) in test [1] (setting [8]); 62.1% (inactive) in test [1] (at 50.0 µM); 37% (inactive) in test [2] (setting [7]); 50% (inactive) in test [2] (setting [8]); 67% (inactive) in test [2] (at 50.0 µM). For the same molecule, the growth inhibition in test [3] (setting [7]) was 46% (inactive); in test [3] (setting [8]) it was 58% (inactive); in test [3] (at 50.0 µM), 70.3% (active); in test [4] (setting [7]), 15% (inactive); in test [4] (setting [8]), 31% (inactive); in test [4] (at 50.0 µM) it was 27.1% (inactive). Also, the growth inhibition was 63% (inactive) in test [5] (setting [7]); 62% (inactive) in test [5] (setting [8]); 43.4% (inactive) in test [5] (at 50.0 µM); 53% (inactive) in test [6] (setting [7]); 58% (inactive) in test [6] (setting [8]); 72.6% (active) in test [6] (at 50.0 µM).
As to `CCCCCCCCCCCCOC(=O)C(C)OC(C)=O` (stereo unspecified), the growth inhibition in test [1] (setting [7]) is 1% (inactive) and 2% (inactive); in test [1] (setting [8]), 99% (active) and 97% (active); in test [1] (at 50.0 µM) it was 98.8% (active) and 98.9% (active); in test [2] (setting [7]), -1% (inactive) and 1% (inactive); in test [2] (setting [8]), 99% (active) and 98% (active); in test [2] (at 50.0 µM) it was 98.5% (active) and 98.8% (active). The growth inhibition in test [3] (setting [7]) was 2% (inactive) and 5% (inactive); in test [3] (setting [8]), 99% (active); in test [3] (at 50.0 µM), 99.2% (active) and 7.6% (inactive); in test [4] (setting [7]), -1% (inactive) and 5% (inactive); in test [4] (setting [8]) it was 97% (active) and 92% (active); in test [4] (at 50.0 µM), 98.8% (active) and 96.5% (active). The growth inhibition was 1% (inactive) in test [5] (setting [7]); 99% (active) and 96% (active) in test [5] (setting [8]); 98% (active) and 99.1% (active) in test [5] (at 50.0 µM); -10% (inactive) and 2% (inactive) in test [6] (setting [7]); 99% (active) in test [6] (setting [8]); 98.7% (active) and 99% (active) in test [6] (at 50.0 µM).
As to `COC(=O)C1C(O)C(C)C(O)C(C)C=C(C)C2=C3C(=C(C)C(=O)c4c(O)c(c(C)c(OC(C)=O)c43)NC(=O)C(C)=C/C=C\C(C)C(O)C(C)C1O)OCO2` (stereo unspecified), the growth inhibition was -11% (inactive) in test [1] (setting [7]); -37% (inactive) in test [1] (setting [8]); 53.1% (inactive) and 5.45% (inactive) in test [1] (at 50.0 µM); -14% (inactive) in test [2] (setting [7]); -42% (inactive) in test [2] (setting [8]); 22.1% (inactive) and -8.55% (inactive) in test [2] (at 50.0 µM). In addition, the growth inhibition is -11% (inactive) in test [3] (setting [7]); 89% (active) in test [3] (setting [8]); 90.2% (active) and -9.2% (inactive) in test [3] (at 50.0 µM); -10% (inactive) in test [4] (setting [7]); 10% (inactive) in test [4] (setting [8]); 28.6% (inactive) and 3% (inactive) in test [4] (at 50.0 µM). The growth inhibition was -31% (inactive) in test [5] (setting [7]); -27% (inactive) in test [5] (setting [8]); 37.9% (inactive) and 8.2% (inactive) in test [5] (at 50.0 µM); -36% (inactive) in test [6] (setting [7]); -3% (inactive) in test [6] (setting [8]); 17.6% (inactive) and 8.65% (inactive) in test [6] (at 50.0 µM).
